Test results as given in PubChem BioAssay (NCI).
Compounds without any hit were thinned out: in the full panel of roughly 79,000, 15% have a hit. The source made the active and inactive calls. No stated cut-off is given here; in the data, active means growth inhibition above about 70%; inactive means the rest.

Experiments:
[1] = NCI Yeast Anticancer Drug Screen. Data for the rad52 strain (AID 147);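 further: 0% = growth of vehicle-treated control cultures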; settings: S. cerevisiae rad52 mutant growth inhibition, stronger effect = higher value
In short: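 Growth of repair-deficient yeast cells was compared between compound-treated and vehicle-treated cultures to give percent inhibition.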

[2] = NCI Yeast Anticancer Drug Screen. Data for the wt1 strain (AID 149);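 further: 0% = growth of vehicle-treated wt1 cultures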; settings: S. cerevisiae wt1 strain (SPY 50644) growth inhibition, stronger effect = higher value
In short: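 Each compound is tested on wt1 yeast and the loss of growth versus vehicle gives the inhibition value.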

[3] = NCI Yeast Anticancer Drug Screen. Data for the rad50EPP+ strain (AID 151);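 further: 0% = growth of vehicle-treated control cultures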; settings: S. cerevisiae rad50 mutant strain, stronger effect = higher value
In short: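 Measured: growth inhibition of rad50EPP+ yeast. Reference: vehicle-treated controls. Screen uses strains with defined genetic alterations in DNA damage repair or cell cycle control.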

[4] = NCI Yeast Anticancer Drug Screen. Data for the mgt1 strain (AID 153); settings: S. cerevisiae mgt1 mutant growth inhibition, stronger effect = higher value
In short: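 Compounds were applied to mgt1 mutant yeast, and growth was then compared against vehicle-treated control cultures to give percent inhibition.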

[5] = NCI Yeast Anticancer Drug Screen. Data for the rad50 strain (AID 155);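 further: 0% = growth of vehicle-only cultures of the same strain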; settings: S. cerevisiae rad50 strain growth inhibition, stronger effect = higher value
In short: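 Vehicle-treated cultures provide the reference for the growth inhibition reported for compound-exposed, repair-deficient yeast.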

[6] = NCI Yeast Anticancer Drug Screen. Data for the mec2-1 strain (AID 157); settings: S. cerevisiae mec2-1 strain, stronger effect = higher value
In short: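 Compounds were applied to mec2-1 yeast cells. Their growth was then compared with that of vehicle-treated cultures to give growth inhibition.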

[7] = NCI Yeast Anticancer Drug Screen. Data for the rad14 strain (AID 159);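 further: 0% = growth of vehicle-treated control cultures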; settings: S. cerevisiae rad14 strain growth inhibition, stronger effect = higher value
In short: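 Inhibition of growth is reported for a repair-deficient yeast mutant following compound treatment, calculated relative to cultures that received vehicle.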

[8] = NCI Yeast Anticancer Drug Screen. Data for the sgs1 mgt1 strain (AID 161);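 further: 0% = growth of cultures given vehicle only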; settings: S. cerevisiae sgs1 mgt1 strain, stronger effect = higher value
In short: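 Growth of a repair-deficient yeast mutant was monitored after compound treatment and expressed as inhibition relative to vehicle-treated cultures.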

[9] = NCI Yeast Anticancer Drug Screen. Data for the CLN2oe strain (AID 163);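 further: 0% = growth of vehicle-only control cultures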; settings: S. cerevisiae CLN2oe strain, stronger effect = higher value
In short: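 Cells of an engineered yeast line with disturbed cell-cycle regulation are treated with compound. Inhibition of growth is then calculated relative to the vehicle-treated reference.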

[10] = NCI Yeast Anticancer Drug Screen. Data for the cln2 rad14 strain (AID 165);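 further: 0% = growth equal to vehicle treated cultures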; settings: S. cerevisiae cln2 rad14 strain, stronger effect = higher value
In short: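 Strain: cln2 rad14 yeast, altered in cell cycle control and DNA damage repair. Read-out: growth inhibition vs vehicle.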

[11] = NCI Yeast Anticancer Drug Screen. Data for the bub3 strain (AID 167); settings: S. cerevisiae bub3 mutant strain, stronger effect = higher value
In short: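 Mutant yeast screening strain plus compound; vehicle-treated cultures serve as the 0% inhibition reference.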

[12] = NCI Yeast Anticancer Drug Screen. Data for the wt2 strain (AID 169); settings: S. cerevisiae wt2 strain growth inhibition, stronger effect = higher value
In short: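 Growth of compound-treated yeast is measured and expressed as inhibition relative to vehicle-only controls.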

[13] = NCI Yeast Anticancer Drug Screen. Data for the mlh1 strain (AID 171);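 further: 0% = growth of vehicle-treated control cultures of the same strain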; settings: S. cerevisiae mlh1 strain growth inhibition, stronger effect = higher value
In short: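 Test agents were incubated with yeast bearing a defined DNA damage repair or cell cycle control alteration; values are growth inhibition normalised to vehicle-treated cultures.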

[14] = NCI Yeast Anticancer Drug Screen. Data for the sgs1 strain (AID 173);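 further: 0% = growth of vehicle-only control cultures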; settings: S. cerevisiae sgs1 mutant, stronger effect = higher value
In short: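 Strain with an altered DNA repair or cell cycle pathway exposed to compound. Growth then measured. Value = inhibition versus vehicle control.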

[15] = NCI Yeast Anticancer Drug Screen. Data for the mlh1 rad18 strain (AID 175); settings: S. cerevisiae mlh1 rad18 strain growth inhibition, stronger effect = higher value
In short: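 A repair-deficient yeast strain is exposed to test compound, and growth is scored relative to vehicle-treated controls.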

[16] = NCI Yeast Anticancer Drug Screen. Data for the rad18 strain (AID 177); settings: S. cerevisiae rad18 mutant growth inhibition, stronger effect = higher value
In short: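 DNA-repair-defective yeast; compound treatment; growth inhibition scored against vehicle.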

[17] = at 5.0 µM (retest, dose inferred, filed as 0.5)
[18] = at 50.0 µM (retest, dose inferred, filed as 5.0)

Measured: growth inhibition

C[n+]1c(-c2ccc(/C=N/NC(=O)c3ccc(C(=O)N/N=C/c4ccc(-c5cn6ccccc6[n+]5C)cc4)cc3)cc2)cn2ccccc21
inactive: [1]; at 1.2 µM 5% | [1]; at 3.7 µM 14% | [1]; at 11.0 µM 29% | [1]; at 33.0 µM 54% | [1]; at 100.0 µM 60% | [2]; at 1.2 µM 9% | [2]; at 3.7 µM 16% | [2]; at 11.0 µM 26% | [2]; at 33.0 µM 25% | [2]; at 100.0 µM 25% | [3]; at 1.2 µM 69% | [4]; at 1.2 µM 13% | [4]; at 3.7 µM 22% | [4]; at 11.0 µM 42% | [5]; at 1.2 µM 6% | [5]; at 3.7 µM 10% | [5]; [17] 15% | [5]; at 11.0 µM 16% | [5]; at 33.0 µM 55% | [6]; at 1.2 µM 7% | [6]; at 3.7 µM 13% | [6]; [17] -7% | [6]; at 11.0 µM 23% | [6]; at 33.0 µM 41% | [6]; [18] 63% | [6]; at 50.0 µM 49.4% | [7]; at 1.2 µM -1% | [7]; at 3.7 µM 3% | [7]; at 11.0 µM 15% | [7]; at 33.0 µM 66% | [7]; at 100.0 µM 60% | [8]; [17] 24% | [8]; [18] 62% | [9]; at 1.2 µM -2% | [9]; at 3.7 µM 0% | [9]; at 11.0 µM 13% | [9]; at 33.0 µM 30% | [9]; at 100.0 µM 38% | [10]; [17] 16% | [10]; at 50.0 µM 51.4% | [11]; at 1.2 µM -5% | [11]; at 3.7 µM 2% | [11]; [17] -1% | [11]; at 11.0 µM 13% | [11]; at 50.0 µM 69.7% | [12]; at 1.2 µM 13% | [12]; at 3.7 µM 27% | [12]; at 11.0 µM 63% | [13]; at 1.2 µM 3% | [13]; at 3.7 µM 11% | [13]; at 11.0 µM 37% | [13]; at 33.0 µM 69% | [14]; at 1.2 µM 11% | [14]; at 3.7 µM 22% | [14]; at 11.0 µM 44% | [15]; [17] 50% | [16]; at 1.2 µM 10% | [16]; at 3.7 µM 17% | [16]; at 11.0 µM 55% | [16]; at 33.0 µM 55%
active: [3]; at 3.7 µM 86% | [3]; at 11.0 µM 94% | [3]; at 33.0 µM 94% | [3]; at 100.0 µM 94% | [4]; at 33.0 µM 84% | [4]; at 100.0 µM 71% | [5]; [18] 92% | [5]; at 50.0 µM 81.2% | [5]; at 100.0 µM 79% | [6]; at 100.0 µM 76% | [8]; at 50.0 µM 70.7% | [10]; [18] 78% | [11]; at 33.0 µM 70% | [11]; [18] 91% | [11]; at 100.0 µM 76% | [12]; at 33.0 µM 88% | [12]; at 100.0 µM 82% | [13]; at 100.0 µM 84% | [14]; at 33.0 µM 74% | [14]; at 100.0 µM 81% | [15]; [18] 96% | [15]; at 50.0 µM 92% | [16]; at 100.0 µM 70%
